An excerpt weighted towards active compounds, which were near 3.9% of everything screened.
ATXN2 expr inh = reduces ATXN2 reporter expression in HEK-293 cells; HEK-293 ATXN2-luciferase reporter, luminescence, 24 h; Potency, µM (series often up to 57 µM), usual class: inhibitors; 360,000 compounds, 0.72% hits; AID 1745845; also: nearly all actives have a fitted effect of over 55% in size
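qHTS (up to 57 uM final) was run with 24 h compound exposure of reporter cells at 37 °C. Each well was multiplexed: SteadyGlo luminescence measured ATXN2-luciferase expression after a fluorogenic Gly-Phe-AFC viability readout (25 uM final).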
S2 tox = cell viability loss in ATXN counter-screen | S2 cells (HEK-293 line with an ATXN2-luciferase reporter) viability, CellTiter-Fluor protease fluorescence, 24 h | Potency, µM (doses to about 56.7 µM), usual class: cytotoxic | 400,000 compounds, 0.49% hits | AID 651635; also: nearly all actives have a fitted effect of over 40% in size
HepG2 tox = HepG2 cytotoxicity, counter-screen for TGF-b inhibitors; HepG2 CAGA-GFP viability, ATP luminescence, 18 h; Potency, µM (series often up to 46.1 µM), actives largely listed as cytotoxic; 410,000 compounds, 0.76% hits
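HepG2 CAGA-GFP cells (1000/well, DMEM with 1% FBS) received compound, then TGF-beta at 500 pg/mL final, and were incubated 18 hours at 37 degrees C. Viability was read by CellTiter-Glo luminescence. Media-only wells were set as complete cell-killing and DMSO as no toxicity.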
HT1080NT lethal = kills 2HG-producing HT-1080-NT fibrosarcoma cells | HT-1080-NT fibrosarcoma viability, CellTiter-Glo ATP luminescence, 48 h | Potency, µM (titrated, usually from 46.1 µM), usual class: cytotoxic | 360,000 compounds, 1.6% hits | AID 686970;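 also: NT is the 2HG producing partner of a matched IDH1 knockdown line; nearly all actives have a fitted effect of over 55% in size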
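HT-1080-NT fibrosarcoma cells (2HG-overproducing), 750 cells/well in RPMI with 5% FBS, dosed after 2 h and incubated 48 h at 37C. CellTiter-Glo luminescence normalized to DMSO and no-cell wells; concentration-response curves fitted and classed.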
TGFb inhibitor = blocks TGF-b signaling | HepG2 CAGA-GFP TGF-b/SMAD3 reporter, GFP fluorescence, 18 h; TGF-beta stimulated, 500 pg/mL final | Potency, µM (highest dose often 46.1 µM), actives largely listed as inhibitors | 410,000 compounds, 1.2% hits; also: nearly all actives have a fitted effect of over 65% in size
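HEPG2 CAGA-GFP reporter cells (1000/well, DMEM with 1% FBS) received compounds, then recombinant TGF-beta at 500 pg/mL final for 18 hours at 37 degrees C. Per-cell GFP summed per well was normalised to unstimulated and stimulated DMSO controls before curve fitting.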
HT1080 IDH1KD tx = toxicity to HT-1080 IDH1 knockdown cells (counter line); HT-1080 IDH1 knockdown viability, ATP luminescence, 48 h; Potency, µM (top dose mostly 46.1 µM), hits mostly cytotoxic; 360,000 compounds, 2% hits
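IDH1KD HT-1080 cells, 750/well, RPMI + 5% FBS; compound pinned after 2 h settling; 48 h, 37 °C; CellTiter-Glo luminescence; % activity normalised to DMSO and no-cell wells; curves fitted, classed by r2 and efficacy.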
A number is an active result; – = inactive; ? = inconclusive; · = no result shown; ! = not active in a repeat; [ ] = dose if it differs, or a comment. Calls follow the shape of the dose curve; as a rule, active = well fitted curve in the direction sought with a large enough effect; inconclusive = small, poorly fitted or top-dose-only effect, or another doubt; inactive = no such curve, though single readings can be large; an effect the other way counts as inactive or inconclusive.

SMILES	ATXN2 expr inh	S2 tox	HepG2 tox	HT1080NT lethal	TGFb inhibitor	HT1080 IDH1KD tx
COc1ccc(-c2nnc(C3CCN(C(=O)c4ccccc4F)CC3)o2)cc1	3.2µM	3.2µM	–	·	?	·
CCOC(=O)N1CCN(C(=O)c2ccc3c(c2)N(Cc2ccccc2F)C(=O)c2ccccc2S3=O)CC1 (configuration not stated)	–	–	–	·	?	·
COC1=C(C(=O)O)N2C(=O)[C@@H](NC(=O)[C@H](N)C3=CCC=CC3)[C@H]2SC1	·	–	·	·	·	·
COc1ccccc1C(=O)Nc1onc2c1CCCC2	–	–	–	·	–	·
CC1(C)Cc2c(c(-c3ccco3)nc3sc4c(NCCN5CCOCC5)ncnc4c23)CO1	?	–	–	23µM	–	16µM
CCOc1ccc(NC(=O)CN(c2ccc([N+](=O)[O-])cc2)S(=O)(=O)c2ccccc2)cc1	–	–	–	?	–	8.2µM
N#Cc1ccc(Oc2ccc3c(c2)COB3O)cc1	–	·	·	·	·	·
CCCNC(=O)c1cc2nc(-c3ccc(Br)cc3)cc(C(F)(F)F)n2n1	–	–	–	·	–	·
CCOc1cccc(NC(=O)c2ccc(S(=O)(=O)N(C)C)cc2)c1	–	–	–	–	–	–
CC(C)(C)n1ncc2c(=O)n(Cc3c(F)ccc(Cl)c3Cl)cnc21	·	·	–	·	–	·
O=C1CC(=Nc2ccccc2)NN1c1ccccc1	–	?	–	18.4µM	?	?
COc1cc(=O)n2c(c1C(=O)NC(C)c1ccco1)CCN(Cc1ccccc1C(F)(F)F)CC2 (configuration not stated)	·	–	·	·	·	·
CCc1ccc2[nH]c3nc(N/N=C/c4cccc(O)c4)nnc3c2c1	–	?	–	?	–	9.2µM
Cc1nc2c(OCc3ccc(Cl)cc3Cl)cccn2c1N(C)Cc1cccs1	8.9µM	·	11µM	?	?	?
COC(=O)c1ccc(Cn2c(C)c(C(=O)NCc3ccc(C#N)cc3)sc2=O)o1	–	–	–	–	–	?
O=C1/C(=C\c2ccc(O)cc2)SC(=S)N1Cc1ccccc1	–	–	–	?	?	23µM
O=C(N/N=C/c1cccc(Oc2ccccc2)c1)c1cccc(O)c1	–	–	–	?	–	20.6µM
CC1(C(=O)Nc2ccc(Cl)c(C(F)(F)F)c2)Cc2c(-c3cccc(C(N)=O)c3)ccnc2O1 (configuration not stated)	?	?	–	23µM	?	?
COc1ccc(C2CC(=O)c3cc(-c4nc(-c5ccc(Cl)cc5)c(C)s4)c(=O)[nH]c3C2)cc1 (configuration not stated)	–	–	–	·	–	·
CNC(=O)CN1C(=O)COc2ccc(S(=O)(=O)N3CCC(C)CC3)cc21	–	–	–	·	–	·
CN1CCN(c2ccc([N+](=O)[O-])cc2C(=O)c2ccc(Br)cc2)CC1	–	?	–	13µM	–	15µM
O=C(COc1ccc(S(=O)(=O)NC2CCCCC2)cc1Cl)NCC1CCCO1 (configuration not stated)	–	–	–	–	–	–
O=C(C[n+]1cccc2cccc(O)c21)c1ccccc1	·	·	–	·	–	·
O=C(NCCCc1nc2ccccc2n1Cc1ccccc1)C1CCCCC1	?	?	–	·	?	·
CC(=O)Nc1scc(C)c1-c1nc2ccccc2s1	–	·	–	–	–	–
SMILES	ATXN2 expr inh	S2 tox	HepG2 tox	HT1080NT lethal	TGFb inhibitor	HT1080 IDH1KD tx
O=C1CSC(=S)N1c1cccnc1	–	–	–	–	–	–[9.24 µM]
Cc1cc(C(=O)c2ccccc2)cc(C)c1O	–	?	–	–	–	–
c1ccc2c(c1)CCCN2	·	·	–	·	?	·
O=C(CN1CCOCC1)N/N=C/c1c(O)ccc2ccccc12	10.6µM	?	–	?	–	?
N=c1c2c(n(Cc3ccc(Cl)cc3)c3c1CCC3)CCC2	?	–	–	5.01µM	?	7.08µM
Cc1ccc(NC(=O)N2CCN3CCCCC3C2)cc1F (configuration not stated)	–	–	–	·	–	·
CN1OC[C@@H]2CN[C@H](c3ccc(-c4cc5ccccc5o4)cc3)C[C@@H]21	0.2µM	–	–	?	–	–
S=C1SCN(Cc2cccnc2)CN1Cc1ccccc1	?	?	–	?	?	21µM
Cc1ccc2cc(CN(Cc3ccco3)C(=O)c3cccs3)c(=O)[nH]c2c1	–	?	–	4.6µM	–	5.8µM
OC(CNCCc1ccc(Cl)cc1)COc1cc(Cl)ccc1Cl (configuration not stated)	?	?	–	–	15.8µM	–
O=C(Nc1ccccc1)c1ccc2c(O)c(S(=O)(=O)c3ccc(Cl)cc3)c(=O)[nH]c2c1	–	–	–	·	–	·
CC(C)Cc1ccc(C(C)C(=O)Nc2ccc(O)cc2)cc1 (configuration not stated)	·	?	–	–	?	–
Cc1cc(Cl)ccc1N=C1N=C(N)c2ccccc21	–	?	–	23.1µM	–	?
O=C(NCCO)c1cn(C2CCN(Cc3c(F)cccc3Cl)CC2)nn1	·	–	·	·	·	·
CCC1=NN(C(=O)Cc2ccc(OC)cc2)C(O)(C(F)(F)F)C1 (configuration not stated)	–	–	–	–	–	?
O=C(N[C@@H](Cc1ccccc1)C(=O)CCl)OCc1ccccc1	28.2µM	15.8µM	–	6.51µM	?	20.6µM
ClC(Cl)(Cl)c1nc2ccccc2n2nncc12	13µM	?	20µM	6.5µM	16µM	7.3µM
Cc1ccc(Cn2c(O)c(N=NC(=S)Nc3ccccc3F)c3ccccc32)cc1	·	–	–	–	–	–
O=[N+]([O-])c1ccc(Oc2cccc(Br)c2)c2ccncc12	–	–	–	21µM	–	?
CCn1c(=O)[nH]c(=O)c2c(N)c(C(=O)c3cc(F)ccc3F)sc21	–	–	–	–	11.2µM	–
O=C(NNC(=O)c1ccccc1O)c1ccc(S(=O)(=O)Nc2ccccc2F)cc1	?	–	–	23µM	–	?
CCOc1ccc(S(=O)(=O)N(CC(=O)N/N=C/c2ccc(-c3ccc([N+](=O)[O-])cc3)o2)c2ccccc2)cc1	–	–	–	13µM	–	–[9.24 µM]
C=CCC[C@H](Cc1ccc(F)cc1)C(=O)OC[C@H](Cc1c[nH]c2ccccc12)NC(=O)[C@@H](CC=C)CC(=O)N[C@@H](CO)Cc1ccccc1	16µM	18µM	13µM	?	?	?
O=C(O)/C=C/c1ccc2c(c1)S(=O)(=O)N(C1CCCC1)[C@H]2CC(=O)O	·	·	–	·	–	·
Oc1ccc2ccccc2c1CNc1ccc2ccccc2c1	–	–	–	?	?	20.6µM
O=S(=O)(Nc1cccc(F)c1)c1ccc2[nH]c3c(c2c1)CCCCC3	–	28µM	–	·	?	·
Cc1cccc(NC(=S)N(CCCN2CCCC2)Cc2cccn2Cc2ccc(Cl)cc2)c1	31.6µM	·	–	13µM	?	?
CCOc1ccc(CCNC(=O)Cn2ncc3c([nH]c4ccccc43)c2=O)cc1OCC	–	–	–	·	–	·
C=CCC[C@@H](Cc1ccc(F)cc1)C(=O)OC[C@@H](NC(=O)[C@@H](CC=C)CC(=O)N[C@@H](CO)Cc1ccccc1)C(C)(C)C	?	22.4µM	–	?	?	?
